Pf growth 96h: Primary qHTS for delayed death inhibitors of the malarial parasite plastid, 96 hour incubation. P. falciparum luciferase reporter growth, 96 h. Potency, µM (titrated, usually from 28.7 µM), for the others: top-dose activity change, negative = inhibition, hits mostly inhibitors. 6.9% of 320,000 active; also: potency is read from the fitted curve at half-maximal effect
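Luminescence readout: decreased luciferase signal marks inhibited growth of reporter-expressing P. falciparum in infected red cells (2% hematocrit, 0.05% parasitemia final), exposed to compound two generations (96 h, 37 C, 5% CO2).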
Lassa entry inh: qHTS for Inhibitors of binding or entry into cells for Lassa Virus; Potency, µM (top dose mostly 37.9 µM), inactives show top-dose activity change, negative = inhibition, most hits filed as inhibitors; 1.2% of 300,000 active; Lassa virus pseudotype entry inhibition, cell reporter; calls by dose curve; tested in HEK293 cells; also: potency is read from the fitted curve at half-maximal effect; nearly all actives have a fitted effect of over 50% in size
HCV inh: qHTS Assay for Inhibitors of Hepatitis C Virus (HCV); AID 651820, 2012; Potency, µM (highest dose often 41.8 µM), without a hit: top-dose activity change, negative = inhibition, usual class: inhibitors; 3.4% of 340,000 active; Huh7.5.1 HCVcc-Cre infection, luciferase reporter, 44 h; also: potency is read from the fitted curve at half-maximal effect
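Cells seeded at 1,000/well and cultured 4 h, then compounds added followed by HCVcc-Cre virus (~0.5 moi). After 44 h further culture, luciferase substrate was added, plates held 15 min at room temperature, and luminescence read for 15 sec.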
HCMV inh: qHTS Assay for inhibitors of the human cytomegalovirus (HCMV); HFF cells, HCMV-luciferase reporter, 72 h; hits give low values; activity change, negative = inhibition, % at 57.5 µM; 4.5% of 410,000 active; in the data active = activity change below about -60%; inconclusive = no clear call, values can overlap the other calls; inactive = above about -39%
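Two compound doses tested in HFFs infected with HCMV-luciferase, MOI 1 PFU/cell, 72 h at 37C. Lysate luminescence read with OneGlo; data normalized against buffer-only and 10uM Salinomycin inhibitor controls.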
MARV entry inh: qHTS for inhibitors of binding or entry into cells for Marburg Virus; Marburg virus pseudotyped entry inhibition, cell reporter; Potency, µM (doses to about 37.8 µM), for inactives: at the highest dose activity change, negative = inhibition, actives largely listed as inhibitors; 1.8% of 300,000 active; AID 540276, 2011; calls by dose curve; tested in HEK293 cells; also: potency is read from the fitted curve at half-maximal effect
Pf growth 48h: Primary qHTS for delayed death inhibitors of the malarial parasite plastid, 48 hour incubation; P. falciparum luciferase growth in erythrocytes, 48 h; Potency, µM (doses to about 28.7 µM), for the others: top-dose activity change, negative = inhibition, most hits filed as inhibitors; 5.9% of 310,000 active; also: potency is read from the fitted curve at half-maximal effect
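Compounds are pin-transferred into medium, infected erythrocytes (2% hematocrit, 0.1% parasitemia final) are added, and plates sit one parasite generation at 37 C in 5% CO2. Detection reagent is then added and luminescence measured.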
Numbers without * were called inactive; ? = inconclusive; . = no result given; [ ] = another dose, or the depositor's remark. Shown are actives, neighbours in structure and some others; about 14% of the full set was active somewhere. Unless noted, calls follow the shape of the dose curve; as a rule, active = well fitted inhibition curve with a large enough effect; inconclusive = small, poorly fitted or top-dose-only effect, or another doubt; inactive = no such curve, though single readings can be large or run the other way. % is scaled to controls: 0 for no effect and ±100 for the full control effect.

SMILES	Pf growth 96h	Lassa entry inh	HCV inh	HCMV inh	MARV entry inh	Pf growth 48h
COc1ccc(Cc2nc3ccc(C(=O)N(C)Cc4nccs4)cc3o2)cc1OC	?	.	?	-65*	.	-5%
Cc1ccc(NC(=O)Nc2ccc(F)cc2)nc1	2%	?	?	14	22%[46.1 µM]	146%
O=C(OCc1cccc(C(F)(F)F)c1)c1cc(S(=O)(=O)N2CCOCC2)ccc1F	5%	?	10µM*	-10	?	-30%
CCCCNC(=O)CCCn1c(=O)c2ccccc2n(Cc2ccc(Cl)cc2)c1=O	.	-29%[46.1 µM]	.	-5	4%[46.1 µM]	.
Cc1ccc(Nc2nc(-c3cccnc3)nc3ccccc23)cc1	5%	?	1.1µM*	-69*	4µM*	15µM*
COc1ccccc1CNC(=O)c1ccc(-c2nc(CS(=O)(=O)c3ccc(C)cc3)c(C)o2)cc1	.	-25%[46.1 µM]	.	12	.	.
COc1ccccc1NS(=O)(=O)c1ccc2c(c1)N(C(C)=O)CC(C)S2 (stereo not given)	?	.	4%	?	.	27%
CCN(CC)S(=O)(=O)c1cccc(NC(=O)C2SC(=Nc3ccc(C)cc3C)C(C(=O)NC(C)COC)=C2N)c1 (stereo not given)	3.7µM*	?	?	.	-50%[46.1 µM]	.
Cc1ccc(C(=O)NCCc2c[nH]c3ccccc23)s1	111%	.	?	28	?	70%
O=C(N/N=C(\Cc1ncc[nH]1)c1ccccc1)c1ccncc1	?	?	?	-91*	?	?
Cc1cccc(NC(=O)CN(C)S(=O)(=O)c2ccc3c(c2)c(=O)n(C)c(=O)n3C)c1	.	-5%[46.1 µM]	.	-18	8%[46.1 µM]	.
COc1ccc(C(=O)c2coc3c2C(=O)C(=O)c2ccccc2-3)cc1	?	11µM*	-25%	68	?	-47%
COc1ccc(NC(=O)CSc2ccc(NC(C)=O)cc2)cc1S(=O)(=O)N1CCOCC1	.	?	0%	-8	19%[46.1 µM]	.
Cc1ccc(CN2C(=O)c3ccccc3NC2c2cc(Br)ccc2O)cc1 (stereo not given)	?	?	-16%	-79*	?	?
O=C(c1cccs1)N1CCN(C(=O)c2cn(-c3ccccc3)nc2-c2ccccc2)CC1	.	?	-14%	5	?	.
CCOC(=O)c1c(CN(CC)CC)oc2ccc(OC)cc12	15µM*	0%	-5%	7	-17%[46.1 µM]	?
Clc1ccc(C(c2ccccc2)N2CCN(c3ccccn3)CC2)cc1 (stereo not given)	6.6µM*	-21%	-15%	-32	-12%	?
CC1CCN(S(=O)(=O)c2cn(CC(=O)Nc3ccc(F)cc3)c(=O)c3ccccc23)CC1	.	?	.	-3	5.6µM*	.
CN1CCN(S(=O)(=O)c2ccc3c(c2)OCCO3)CC1	.	?	13%	36	13%	5%
COc1ccccc1N1CCN(C2CCN(C(=O)c3ccc(F)cc3)CC2)CC1	19%	-11%	9%	-16	2%	-25%
Cc1cccc(Nc2nnc(-c3ccc(C)c(S(=O)(=O)N4CCOCC4)c3)c3ccccc23)c1	.	?	.	-7	.	.
Cc1ccsc1/C=N/NC(=O)c1nnn(-c2nonc2N)c1-c1ccccc1	36%	-7%[46.1 µM]	-2%	-21	-1%[46.1 µM]	-1%
COc1cc2c(cc1OC)C(c1ccc(C(F)(F)F)cc1)CC(=O)N2 (stereo not given)	?	-3%[46.1 µM]	9%	69	?	?
COc1ccc(CNC(=O)C(C)n2c(=O)cc(C)c3c(C)nn(-c4ccccc4)c32)cc1 (stereo not given)	.	7%[46.1 µM]	.	6	.	.
CCc1ccc(C2=C(C)C(N3CCC(C(=O)NCc4ccccc4)CC3)=NS2(=O)=O)cc1	.	16%[46.1 µM]	.	-8	.	.
SMILES	Pf growth 96h	Lassa entry inh	HCV inh	HCMV inh	MARV entry inh	Pf growth 48h
COc1cc(OC)cc(C(=O)N[C@H](C(=O)N2CCc3ccccc32)C(C)C)c1	?	-18%	?	-19	?	?
CCOC(=O)c1[nH]nc2c1C(=O)N(Cc1ccccc1)C2=O	?	-13%	-26%	39	-2%	26%
CCOc1ccc(CCNC(=O)c2nn(C)c3c2CS(=O)(=O)c2ccccc2-3)cc1	28%	.	?	?	.	?
COc1ccccc1N1CCN(C2CCN(S(=O)(=O)c3ccc4ccccc4c3)CC2)CC1	?	?	14µM*	?	?	13µM*
CCOC(=O)c1ccc(NC(=O)COC)cc1	15µM*	3%	-7%	54	-20%	48%
Cc1cnc(C(=O)OCc2ccc(C#N)cc2)cn1	42%	-2%	2%	-15	-2%[46.1 µM]	9%
Cc1ccc(-n2nc3c(=O)n(CCCC(=O)NCc4cccc(Cl)c4)nc(C)c3c2C)cc1	?	.	22µM*	28	.	9.3µM*
Cc1ccccc1CN1C(=O)c2ccccc2Sc2ccc(C(=O)OCc3ccco3)cc21	.	-12%[46.1 µM]	.	10	.	.
Cc1nc(-c2ccccc2)nn1-c1ccc([N+](=O)[O-])cc1	.	6%[46.1 µM]	-2%	-11	?	.
O=S(=O)(c1ccc2c(c1)OCCO2)N1CCC(O)(c2ccc(Cl)cc2)CC1	9.3µM*	-8%	-24%	-36	8%	9%
COc1ccc2c(c1)CCc1c(C(=O)N3CCCc4ccccc43)noc1-2	10%	-2%	?	-21	?	6.6µM*
Cc1nnsc1C(=O)NNC(=O)Nc1ccccc1	?	.	-3%	-30	.	-7%
O=C(CS(=O)(=O)c1cccc2nsnc12)Nc1ccc(F)cc1F	.	0%[46.1 µM]	.	26	.	.
CN(C)c1ccc(CNc2nc(-c3ccco3)nn2S(=O)(=O)c2ccc3ccccc3c2)cc1	.	-2%[46.1 µM]	.	94	23%[46.1 µM]	.
O=C(NCc1ccc(Cl)cc1)C(=O)Nc1ccc(Br)cc1	.	-17%[46.1 µM]	.	-1	.	.
O=C(Nc1ccccc1Cc1ccccc1)c1ccccc1NS(=O)(=O)c1ccc(Cl)s1	?	?	?	-104*	?	15%
CCc1ccc(OCc2ccc(C(=O)NCc3ccccn3)o2)cc1	10µM*	4%	1%	81	?	?
CCOC(=O)CC1=NN(c2ccccc2)C(=O)/C1=C\c1ccc(N(C)C)cc1	5.9µM*	16%	9%	-16	?	?
